PubChem BioAssay (NCATS)
Records with an inconclusive call do not appear. Calls of active or inactive are those of the source. Unless noted, the call rests on the fitted dose curve; in most records, active means well fitted curve in the direction sought with a large enough effect; inconclusive means small, poorly fitted or top-dose-only effect, or another doubt; inactive means no such curve, though single readings can be large; an effect the other way counts as inactive or inconclusive.

Legend:
[1] = target: Cytochrome P450 3A4 (Homo sapiens) (UniProt P08684); experiment: qHTS Assay for Inhibitors and Substrates of Cytochrome P450 3A4 (AID 884); further: series mostly up to about 57 µM; on the % scale 0 is the no-effect control and ±100 the full control effect; nearly all actives have a fitted effect of over 50% in size
Chain of Cytochrome P450 3A4 (Homo sapiens) (P08684 whole entry, looked up): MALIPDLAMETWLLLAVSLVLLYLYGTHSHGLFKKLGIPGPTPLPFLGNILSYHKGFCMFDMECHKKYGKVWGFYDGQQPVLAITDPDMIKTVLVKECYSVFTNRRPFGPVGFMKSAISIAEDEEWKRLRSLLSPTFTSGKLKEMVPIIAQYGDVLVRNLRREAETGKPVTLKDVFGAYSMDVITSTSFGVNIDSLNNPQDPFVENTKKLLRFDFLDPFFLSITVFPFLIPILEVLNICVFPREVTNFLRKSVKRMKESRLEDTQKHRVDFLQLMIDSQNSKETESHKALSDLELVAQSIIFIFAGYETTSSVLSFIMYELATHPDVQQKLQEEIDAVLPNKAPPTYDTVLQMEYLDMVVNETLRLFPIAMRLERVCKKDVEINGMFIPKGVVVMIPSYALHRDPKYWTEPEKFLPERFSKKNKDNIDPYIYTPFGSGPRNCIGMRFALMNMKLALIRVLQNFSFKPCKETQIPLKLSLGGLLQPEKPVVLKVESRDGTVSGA
Summary of the method: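 Luminescent readout of luciferin produced by CYP3A4 (20 nM) dealkylation of Luciferin-PPXE, 25 uM (its KM). NADPH-driven reaction ran 60 min at RT after 10 min compound preincubation; data scaled to 57 uM ketoconazole as 100% inhibition.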

[2] = tested on: Zika virus NS2B-NS3 protease; experiment: Primary screen GU AMC qHTS for Zika virus inhibitors (AID 1347154);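 further: 0% = no-inhibitor control and -100% = no-enzyme control; nearly all actives have a fitted effect of over 70% in size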
Summary of the method: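 Fluorogenic AMC-substrate cleavage by noncovalent NS2B-NS3 protease complex (25 nM, pH 8.0 Tris buffer with Tween 20) followed for 15 minutes at room temperature (~20% conversion). Percent inhibition from ex340/em450 signal change, fitted by 4-parameter Hill equation.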

[3] = Cell Viability qHTS for small molecule stabilizers of the endoplasmic reticulum resident proteome (AID 1508629); conditions: cell viability counter-screen, 100 nM thapsigargin for final 4 h;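 further: human SH-SY5Y neuroblastoma cells carrying the GLuc-SERCaMP reporter; compound exposure about 46 h in total before the viability read; on the % scale 0 is the no-effect control and ±100 the full control effect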
[4] = target: Cytochrome P450 1A2 (Homo sapiens) (UniProt P05177); experiment: p450-cyp1a2 (AID 410; calls by dose curve; further: potency means the concentration at half of the fitted maximal effect)
Chain of Cytochrome P450 1A2 (Homo sapiens) (P05177 whole entry, looked up): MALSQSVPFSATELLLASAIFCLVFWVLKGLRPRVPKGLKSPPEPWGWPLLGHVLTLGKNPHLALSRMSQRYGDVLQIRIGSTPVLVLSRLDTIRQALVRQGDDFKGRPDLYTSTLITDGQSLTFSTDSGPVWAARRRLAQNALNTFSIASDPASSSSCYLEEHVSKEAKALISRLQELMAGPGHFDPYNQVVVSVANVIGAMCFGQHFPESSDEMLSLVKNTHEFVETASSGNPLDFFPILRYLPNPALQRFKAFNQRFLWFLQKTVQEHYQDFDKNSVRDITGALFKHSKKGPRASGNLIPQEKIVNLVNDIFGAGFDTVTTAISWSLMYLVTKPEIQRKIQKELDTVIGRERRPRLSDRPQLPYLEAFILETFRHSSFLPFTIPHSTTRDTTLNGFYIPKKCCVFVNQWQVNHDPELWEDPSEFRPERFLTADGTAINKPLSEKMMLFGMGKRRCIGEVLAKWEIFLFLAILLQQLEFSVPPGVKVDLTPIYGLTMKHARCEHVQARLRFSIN
Summary of the method: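 O-Demethylation of luciferin 6' methyl ether by human CYP1A2 is monitored as luciferase luminescence. Substrate sits at Km (100uM); enzyme is 20nM. Values are scaled to 57 uM furafylline as maximal inhibition.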

[5] = target: Glucocorticoid receptor (Homo sapiens) (UniProt P04150); experiment: GR-GFP Redistribution (AID 450;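 active means compounds whose dose series gives a full or clear partial fitted curve of increased nuclear translocation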; further: potency means the concentration at half of the fitted maximal effect); conditions: U2OS GR-GFP nuclear translocation, laser cytometry, 2 h
Chain of Glucocorticoid receptor (Homo sapiens) (P04150 whole entry, looked up, the tested form may be a part): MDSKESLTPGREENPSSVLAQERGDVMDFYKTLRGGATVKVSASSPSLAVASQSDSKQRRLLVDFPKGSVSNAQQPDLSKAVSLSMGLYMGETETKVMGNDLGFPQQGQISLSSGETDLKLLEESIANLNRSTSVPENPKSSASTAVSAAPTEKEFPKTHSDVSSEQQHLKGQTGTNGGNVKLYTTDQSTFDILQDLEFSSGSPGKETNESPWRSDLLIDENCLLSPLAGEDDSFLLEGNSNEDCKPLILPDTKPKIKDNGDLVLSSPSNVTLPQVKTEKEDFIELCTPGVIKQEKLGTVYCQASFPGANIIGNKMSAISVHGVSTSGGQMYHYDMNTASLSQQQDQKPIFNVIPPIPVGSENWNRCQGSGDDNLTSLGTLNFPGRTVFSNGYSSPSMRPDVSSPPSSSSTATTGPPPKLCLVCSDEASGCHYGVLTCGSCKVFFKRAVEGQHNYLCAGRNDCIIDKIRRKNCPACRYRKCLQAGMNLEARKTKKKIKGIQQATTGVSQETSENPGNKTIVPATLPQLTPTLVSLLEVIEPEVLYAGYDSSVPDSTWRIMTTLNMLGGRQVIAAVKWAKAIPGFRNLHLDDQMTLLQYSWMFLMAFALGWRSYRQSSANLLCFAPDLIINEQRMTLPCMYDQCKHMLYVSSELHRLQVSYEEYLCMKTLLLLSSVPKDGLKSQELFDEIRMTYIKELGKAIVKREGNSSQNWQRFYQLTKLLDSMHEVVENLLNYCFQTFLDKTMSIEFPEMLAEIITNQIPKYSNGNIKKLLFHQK

[6] = target: Glucocorticoid receptor (Homo sapiens) (UniProt P04150); experiment: GR-EFC Redistribution (AID 451; calls by dose curve; further: potency means the concentration at half of the fitted maximal effect); conditions: CHO-K1 GR-EFC translocation, beta-gal luminescence, 2 h
Summary of the method: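 Translocation of GR-ED fusion to nuclear EA restores b-gal, read by luminescence after 1 h room-temperature detection. Engineered CHO-K1 biosensor cells, 1,000/well, exposed 2 h at 37 C to titrations up to 46 uM final.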

[7] = target: Mitogen-activated protein kinase 10 (Mus musculus) (UniProt Q61831); experiment: JNK3 AlphaScreen Assay (AID 530; active means well fitted curve in either direction with a large enough effect, not every such curve was filed as active;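 further: kinase came from lysate of stimulated human HepG2 cells; signal reports phosphorylation of biotinylated GST-cJun 1-79 at Ser73 with 10 µM ATP; series mostly up to about 57 µM; on the % scale 0 is the no-effect control and ±100 the full control effect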)
Summary of the method: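 qHTS titrations with 15 min compound pre-incubation before adding ATP (10 uM final). Read-out: AlphaScreen of Ser73-phosphorylated biotin-GST-cJun using HepG2 lysate JNK3 activated by IL-1β and TNFα.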

[8] = target: Cytochrome P450 3A4 (Homo sapiens) (UniProt P08684); experiment: qHTS Assay for Activators of Cytochrome P450 3A4 (AID 885); further: nearly all actives have a fitted effect of over 65% in size
Summary of the method: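 CYP3A4 activity: Luciferin-PPXE O-dealkylation, 25uM substrate, 200mM KPO4, RT throughout. Read-out is luciferase luminescence; higher values reflect activation.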

[9] = target: Ubiquitin carboxyl-terminal hydrolase 1 (Homo sapiens) (UniProt O94782); experiment: Inhibitors of USP1/UAF1: Pilot qHTS (AID 504865);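 further: rhodamine fluorescence freed from ubiquitin-rhodamine substrate followed over time; top concentration of the series differs between compounds; on the % scale 0 is the no-effect control and ±100 the full control effect; nearly all actives have a fitted effect of over 35% in size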
Chain of Ubiquitin carboxyl-terminal hydrolase 1 (Homo sapiens) (O94782 whole entry, looked up): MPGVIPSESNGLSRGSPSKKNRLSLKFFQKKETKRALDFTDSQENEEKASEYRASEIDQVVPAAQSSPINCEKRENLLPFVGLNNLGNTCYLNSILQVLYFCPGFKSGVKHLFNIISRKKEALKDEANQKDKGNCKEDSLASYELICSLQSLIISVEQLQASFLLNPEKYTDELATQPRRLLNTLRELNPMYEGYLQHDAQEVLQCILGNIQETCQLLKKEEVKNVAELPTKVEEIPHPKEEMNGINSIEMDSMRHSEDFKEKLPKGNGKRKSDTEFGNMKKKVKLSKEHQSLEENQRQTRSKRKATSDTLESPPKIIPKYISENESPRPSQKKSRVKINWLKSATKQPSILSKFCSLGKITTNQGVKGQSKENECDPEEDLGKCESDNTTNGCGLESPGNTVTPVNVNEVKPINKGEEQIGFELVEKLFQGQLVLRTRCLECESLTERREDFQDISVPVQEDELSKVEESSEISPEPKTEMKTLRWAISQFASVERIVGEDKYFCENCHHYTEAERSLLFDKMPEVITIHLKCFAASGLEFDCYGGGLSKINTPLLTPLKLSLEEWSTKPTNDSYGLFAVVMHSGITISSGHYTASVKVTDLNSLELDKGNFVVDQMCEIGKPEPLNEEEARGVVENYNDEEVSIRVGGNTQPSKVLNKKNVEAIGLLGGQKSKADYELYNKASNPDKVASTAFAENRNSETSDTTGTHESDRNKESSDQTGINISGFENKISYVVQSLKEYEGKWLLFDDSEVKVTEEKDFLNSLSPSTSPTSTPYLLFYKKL
Summary of the method: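 USP1/UAF1 complex at 1 nM preincubated 15 min at room temperature with compound, then Ub-Rho substrate added at 150 nM final. Fluorescence (480/540 nm) read kinetically in 50 mM HEPES pH 7.8, 0.5 mM EDTA, 1 mM TCEP, 0.1 mg/ml BSA, 0.01% Tween-20.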

[10] = target: DNA dC->dU-editing enzyme APOBEC-3G (Homo sapiens) (UniProt Q9HC16); experiment: qHTS for inhibitors of Vif-A3G interactions: Validation (AID 588379); further: 0% is about no effect
Chain of DNA dC->dU-editing enzyme APOBEC-3G (Homo sapiens) (Q9HC16 whole entry, looked up): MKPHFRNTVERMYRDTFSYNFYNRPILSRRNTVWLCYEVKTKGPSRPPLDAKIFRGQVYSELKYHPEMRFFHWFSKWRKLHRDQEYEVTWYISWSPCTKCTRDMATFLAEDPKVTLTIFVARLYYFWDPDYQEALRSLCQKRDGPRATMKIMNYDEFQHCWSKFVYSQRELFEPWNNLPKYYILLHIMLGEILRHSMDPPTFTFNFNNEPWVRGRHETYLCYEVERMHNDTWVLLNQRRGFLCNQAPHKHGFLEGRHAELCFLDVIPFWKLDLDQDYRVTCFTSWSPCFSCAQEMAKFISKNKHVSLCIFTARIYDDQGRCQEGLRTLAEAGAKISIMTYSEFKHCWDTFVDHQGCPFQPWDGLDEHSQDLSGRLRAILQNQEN
Summary of the method: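 Yellow fluorescence (Ex 488, Em 500-530) of Vif-coexpressing HeLa A3G-eYFP cells, scanned by Acumen cytometer, reports blocked A3G degradation. Cells plated at 700/well overnight at 37 deg C before compound addition, then a further overnight compound incubation at 37 deg C.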

[11] = Primary qHTS for small molecule stabilizers of the endoplasmic reticulum resident proteome: Secreted ER Calcium Modulated Protein (SERCaMP) assay (AID 1508630); further: on the % scale 0 is the no-effect control and ±100 the full control effect
Summary of the method: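 The SH-SY5Y reporter protocol was run at 3 concentrations up to 38.3 uM (primary) or 11 concentrations (follow-up): 16 h compound, 100 nM thapsigargin for 4 h, then extracellular luciferase luminescence.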

Cn1c2c(c3ccccc31)CCNCC2
inactive: Potency [1] | Potency [2] | max response [3] 24.2%

CC(=O)C1=C(O)[C@@H]2[C@@H]3c4c[nH]c5cccc(c45)C[C@@H]3C(C)(C)N2C1=O
inactive: Potency [5] > 46 µM | Potency [6] > 46 µM | outcome [7] | Potency [8] | Potency [9] | Potency [10] | Potency [2] | max response [3] -1.84% | Potency [11]
active: Potency [4] 12.6 µM

CC(C)C[C@H](NC(=O)[C@H](Cc1ccccc1)NC(=O)CNC(=O)[C@H](CO)NC(=O)[C@@H](N)Cc1ccc(O)cc1)C(=O)N[C@H](C(=O)O)[C@H](C)O
inactive: activity change, negative = inhibition [2] 10.8% [at 6.83 µM] | activity change, negative = inhibition [11] -28.8% [at 3.88 µM]
